The structures appear in SMILES notation. Unmarked numbers belong to inactive results. The rule behind the calls is not given here.

Consider 40 compounds from PubChem BioAssay.

Pantothenate synthetase (Mycobacterium tuberculosis (strain ATCC 25618 / H37Rv)), sequence (P9WIL5 whole entry, looked up): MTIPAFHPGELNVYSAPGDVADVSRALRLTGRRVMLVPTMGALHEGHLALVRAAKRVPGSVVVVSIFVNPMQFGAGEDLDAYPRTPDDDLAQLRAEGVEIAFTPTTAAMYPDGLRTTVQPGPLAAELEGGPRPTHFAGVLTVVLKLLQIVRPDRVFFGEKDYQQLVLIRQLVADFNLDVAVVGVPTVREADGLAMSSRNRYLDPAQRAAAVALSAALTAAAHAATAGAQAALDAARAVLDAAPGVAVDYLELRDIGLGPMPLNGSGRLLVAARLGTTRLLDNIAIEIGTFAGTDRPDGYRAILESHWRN

This assay concerns the target Pantothenate synthetase (Mycobacterium tuberculosis (strain ATCC 25618 / H37Rv)) (UniProt P9WIL5). Put plainly: Coupled enzyme confirmation of inhibitors against recombinant Mtb PanC (AID 375).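 Note: 0% = full reaction with vehicle and 100% = no enzyme background.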 To be noted: coupled enzyme assay; at 10 µM, hits give high values.
On to `CN1CCN(/C=N/c2sc3c(c2C#N)CCCCC3)CC1`, for which the inhibition was 4%.

For `c1ccc(CNc2ncnc3ccccc23)cc1`, the inhibition is 12%. Next, `COc1cc(C)c(-c2cc(C(=O)O)c(C)o2)cc1C(C)C`: 0%; `Cc1cccc(N2CCN(C(=O)c3cc4c(=O)[nH]c5ccccc5c4n3C)CC2)c1C`: 7%; `Cc1cccc(-c2noc(CCC(=O)Nc3ccccc3)n2)c1`: 5%. Consider `Cc1ccc(CCNC(=O)Cn2cccc2)cc1`, for which the inhibition was 0%. Turning to `Cn1ccnc1SCCC#N`, the inhibition is 7%.

`CCc1ccc(NC(=O)CS(=O)CC(=O)NC(C)CCc2ccco2)cc1` (stereo not given): the inhibition is 2%. `Cc1nc2ccc(F)cc2cc1C(=O)NCC1CCCO1` (stereo not given): the inhibition was 0%. With `C=CCn1cnc2c(NCc3ccccc3)ncnc21`, the inhibition was 4%. Regarding `O=C(Nc1ncc(Cc2ccccc2)s1)C1CCCO1` (stereo not given), the inhibition was 5%. As for `Cc1ccc(NC(=O)CN2CC(C)SC2=NC2CCCCC2)cc1` (stereo not given), the inhibition was 6%. `CCn1c(=O)c(C(=O)Nc2cccnc2)c(O)c2ccccc21`: the inhibition is 0%.

As for `O=C(CSc1nnc(-c2ccccc2)o1)N1CCc2ccccc2C1`, the inhibition was 0%. For the compound `O=C(CCN1CCOCC1)Nc1cccc(Br)c1`, the inhibition is 10%.

Regarding `Cn1nnnc1SCc1cn2cccnc2n1`, the inhibition is 0%. Next, `COC(=O)CSc1ncccc1-c1nc2ccccc2[nH]1`: 0%. `CN1C2C=C3C(C#N)=C(N)C(C#N)(C#N)[C@@H](c4ccc(Cl)cc4)[C@@H]3C1CC2` (stereo not given in full): the inhibition is 7%. On to `Cc1oc(C(=O)O)cc1CSCc1cc(C(=O)O)c(C)o1`, for which the inhibition was 2%. For the compound `CCc1nnc(NC(=O)C2CCN(c3nccc(C)n3)CC2)s1`, the inhibition is 8%. On to `Cc1ccccc1NC(=O)C1CCCN(S(=O)(=O)c2cccc3cccnc23)C1` (stereo not given), for which the inhibition was 0%. Regarding `O=C(Nc1nc2ccc(S(=O)(=O)N3CCCC3)cc2s1)C1CCCO1` (stereo not given), the inhibition is 0%. For `CN1CCN(C(=O)C2(NC(=O)Nc3cccc(F)c3)CCCCC2)CC1`, the inhibition was 0%.

`Cc1cc(-c2nc3ncccc3o2)ccc1N`: the inhibition is 0%. On to `Cc1ccc(NS(=O)(=O)c2cn(C)cn2)cc1`, for which the inhibition is 5%.

As for `CCn1c(SCC(=O)Nc2ccc3c(c2)OCO3)nnc1-c1ccccc1O`, the inhibition was 2%. Regarding `C=CCn1c(SCC(=O)NC2CCCCC2)nnc1-c1sc(N)nc1C`, the inhibition was 7%.

As to `Cc1ccc2oc(=O)c3cnn(CC(=O)N4CCCCC4C)c3c2c1` (stereo not given), the inhibition was 0%. As for `CC(C)Cc1nc(S(=O)(=O)c2ccc(Cl)cc2)c(N2CCOCC2)o1`, the inhibition is 0%. For the compound `COc1ccc(C2CC(=O)c3c(C)nc(N4CCN(c5ccccc5)CC4)nc3C2)cc1` (stereo not given), the inhibition was 0%.

For `Cn1c(COc2ccccc2)nnc1SCC(=O)Nc1ccc(N2CCOCC2)c(Cl)c1`, the inhibition is 6%.

Turning to `COc1ccc(CCNC(=O)CSc2nncn2N)cc1OC`, the inhibition is 5%. Next, `O=C1C2CCCN2C(c2ccc(Cl)cc2)N1c1nccs1` (stereo not given): 0%; `CCN(CC)C(=O)c1sc(NC(=O)c2ccco2)c(C#N)c1C`: 15%; `COc1cc(NC(=O)c2cc(CC(C)C)on2)c(OC)cc1Cl`: 5%.

Take `COc1ccc2cc(C(c3nnnn3C(C)(C)C)N3CCc4ccccc4C3)c(=O)[nH]c2c1` (stereo not given): the inhibition was 11%. Consider `C=CCn1c(=S)[nH]c2nc3c(cc2c1=O)COC(C)(C)C3`, for which the inhibition was 16%. For `CCOC(=O)c1ccc2ncc(C(=O)OCC)c(NCCN(C)C)c2c1`, the inhibition is 0%. In the case of `COc1ccc(N2C(=O)C3CCCN3C2c2ccc(F)cc2)cc1Cl` (stereo not given), the inhibition was 1%. Regarding `Nc1cc(N)cc(-c2nc3ccccc3o2)c1`, the inhibition is 4%.

In general, inhibition refers to how much of the control response was suppressed.
